Measurements taken from PubChem BioAssay AID602195 (The Scripps Research Institute Molecular Screening Center, 2012).
The campaign covered roughly 1,600 compounds. About 430 (27%) were called active. The list is a sample of the results. A number with no mark means an inactive call. Cut-off read from the data, not from the text of the source: active = inhibition above about 29%; inactive = the rest.

Target: Melanocortin receptor 4 (Homo sapiens) (UniProt P32245)
Experiment: MC4R cAMP antagonists, retest, confirmation, cell-based, TR-FRET (AID 602195);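 note: 0% = agonist stimulated wells alone and 100% = agonist stimulated wells plus saturating reference antagonist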
Conditions: MC4R-expressing cells, MTII-stimulated cAMP, at 6.5 µM, stronger effect = higher value

Melanocortin receptor 4 (Homo sapiens), sequence (P32245 whole entry, looked up): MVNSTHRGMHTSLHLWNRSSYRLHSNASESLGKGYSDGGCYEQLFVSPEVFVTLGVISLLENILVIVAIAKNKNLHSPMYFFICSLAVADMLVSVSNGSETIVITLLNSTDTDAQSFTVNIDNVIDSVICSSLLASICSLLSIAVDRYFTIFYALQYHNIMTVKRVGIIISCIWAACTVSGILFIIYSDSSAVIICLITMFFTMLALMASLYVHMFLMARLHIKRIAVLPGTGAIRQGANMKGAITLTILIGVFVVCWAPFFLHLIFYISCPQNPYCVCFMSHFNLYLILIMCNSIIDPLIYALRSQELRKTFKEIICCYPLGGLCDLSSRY

**Q.** With `O=C(Nc1ccccc1Cl)/C(Cl)=C(\Cl)S(=O)c1ccccc1` (configuration not stated) as the compound, how does the inhibition read?
**A.** -8.38%

**Q.** `Cc1ccc(OCC(=O)Nc2ccc(NC(=O)c3cccs3)cc2)c(C)c1` was tested. Which inhibition did it give?
**A.** -16.5%

**Q.** `Cc1ccc(C)c(S(=O)(=O)N2CCN(CC(=O)Nc3ccc([N+](=O)[O-])cc3)CC2)c1` was tested. Which inhibition did it give?
**A.** -6.36%

**Q.** With `CN(CC(=O)NCCc1ccccn1)S(=O)(=O)c1ccc(Cl)cc1` as the compound, how does the inhibition read?
**A.** -19.7%

**Q.** `O=C(CSc1nc2ccc(Nc3nc(N4CCOCC4)nc(N4CCOCC4)n3)cc2s1)NCc1ccco1` was tested. Which inhibition did it give?
**A.** -2.81%

**Q.** How did the inhibition turn out when `COc1ccc(CCNC(=O)c2cnc(Cl)c(Cl)c2)cc1` was run?
**A.** 35.6% (active)

**Q.** Which inhibition does the source give for `C=Cn1c(C(=O)O)ccc1-c1ccc(OC)cc1` here?
**A.** -8.3%

**Q.** `O=C(COC(=O)[C@H](Cc1ccccc1)NC(=O)c1cccs1)Nc1cc(F)ccc1F` was tested. Which inhibition did it give?
**A.** 14.7%

**Q.** How did the inhibition turn out when `CCOC(=O)c1c(NC(=O)CCl)sc(C(=O)N(CC)CC)c1C` was run?
**A.** 44.7% (active)

**Q.** How did the inhibition turn out when `O=C(Nc1nnc(Cc2ccc(Cl)cc2)s1)c1cccnc1` was run?
**A.** -6.82%

**Q.** With `Cc1ccc(Sc2ccc(NC(=O)c3ccc(F)cc3)cc2C#N)cc1` as the compound, how does the inhibition read?
**A.** 24.9%

**Q.** Which inhibition does the source give for `COc1ccc2oc(N)c(C=O)c(=O)c2c1` here?
**A.** -15.9%

**Q.** For `Cc1ccc(S(=O)(=O)CCC(=O)OCC(=O)N(C)Cc2ccccc2)cc1`, which inhibition is on record?
**A.** 7.91%

**Q.** Which inhibition does the source give for `CCOC(=O)c1c(-c2ccccc2)oc2cc(Br)c(O)c(C=O)c12` here?
**A.** 68.6% (active)

**Q.** `O=C1/C(=C\c2ccc([N+](=O)[O-])cc2)CS(=O)(=O)C/C1=C/c1ccc([N+](=O)[O-])cc1` was tested. Which inhibition did it give?
**A.** 31.9% (active)

**Q.** For `O=C(Nc1ccc(F)c([N+](=O)[O-])c1)C1CC(=O)N(Cc2ccccc2)C1` (configuration not stated), which inhibition is on record?
**A.** 42.5% (active)

**Q.** With `CCCCOC(=O)CNc1nnc(SCC(=O)OCC)[nH]c1=O` as the compound, how does the inhibition read?
**A.** 44.4% (active)

**Q.** `COc1ccc(-c2n[nH]c(C)c2-c2ccccc2OC)c(O)c1` was tested. Which inhibition did it give?
**A.** 0.3%

**Q.** For `O=C(COC(=O)Cn1cnc2ccccc2c1=O)NCC12CC3CC(CC(C3)C1)C2`, which inhibition is on record?
**A.** 30.5% (active)

**Q.** Which inhibition does the source give for `O=C(O)CCn1cc(/C=C/C(=O)c2ccc(Cl)cc2)c(-c2cccc(Br)c2)n1` here?
**A.** 13.2%

**Q.** How did the inhibition turn out when `CCOC(=O)CSc1nc(N2CCOCC2)c2c(c1C#N)CC(C(C)C)OC2` (configuration not stated) was run?
**A.** 8.67%

**Q.** With `Cc1ccc(NC(=O)c2c(NC(=O)CCC(=O)O)sc3c2CCCCC3)cc1` as the compound, how does the inhibition read?
**A.** 1.41%

**Q.** How did the inhibition turn out when `N#C/C=C1\Sc2ccccc2C(=O)N1CC(=O)N1CCN(S(=O)(=O)c2ccccc2)CC1` was run?
**A.** 3.29%

**Q.** For `Cc1nc2ccccc2c(=O)n1NC(=O)c1ccc(Cl)c([N+](=O)[O-])c1`, which inhibition is on record?
**A.** 44.2% (active)

**Q.** `Cc1c(Cl)cccc1NC(=O)[C@@]1(CC(=O)O)CC(/C=C/c2ccccc2)=NO1` was tested. Which inhibition did it give?
**A.** -4.9%

**Q.** `O=C(OCC(=O)N1CCCCCC1)c1cnc(Cl)c(Cl)c1` was tested. Which inhibition did it give?
**A.** 35.9% (active)

**Q.** `O=C(NCC1CCN(Cc2ccccc2Cl)CC1)Nc1cccc(Cl)c1` was tested. Which inhibition did it give?
**A.** -1.08%

**Q.** `COC(=O)[C@H](Cc1ccccc1)NC(=O)[C@@H]1C[C@H]1[C@@H](NC(=O)OCc1ccccc1)c1ccccc1` was tested. Which inhibition did it give?
**A.** 62.1% (active)

**Q.** How did the inhibition turn out when `COCCCNC(=O)/C(C#N)=C/c1c(N2CCCCCC2)nc2ccccn2c1=O` was run?
**A.** 11.9%

**Q.** For `COc1ccc(-n2nc(C(=O)Nc3cc(OC)c(OC)c(OC)c3)c3ccccc3c2=O)c(OC)c1`, which inhibition is on record?
**A.** 3.92%

**Q.** With `Cc1cccc(OCC(O)Cn2c(N3CCCCC3)nc3c2c(=O)[nH]c(=O)n3C)c1` (configuration not stated) as the compound, how does the inhibition read?
**A.** -4.42%

**Q.** For `CC(C)(C)OC(=O)N1CCC(NC(=O)c2[nH]cnc2C(=O)N[C@@H](Cc2ccccc2)C(=O)OCc2ccccc2)CC1`, which inhibition is on record?
**A.** 55.3% (active)

**Q.** With `CC(C)Oc1c(Br)cc(Br)cc1/C=N/NC(N)=S` as the compound, how does the inhibition read?
**A.** 25.2%

**Q.** `COc1ccc2sc(-c3ccc(S(C)(=O)=O)cc3)c(-c3ccc(C(N)=O)cc3)c2c1` was tested. Which inhibition did it give?
**A.** 27.4%

**Q.** With `O=C(NC1=CC(=O)c2ccccc2C1=O)c1ccccc1` as the compound, how does the inhibition read?
**A.** 15.8%

**Q.** With `COc1ccc(C(C[N+](=O)[O-])n2nc(C)cc2C)cc1` (configuration not stated) as the compound, how does the inhibition read?
**A.** -13.7%

**Q.** For `CN(C)C(CNC(=O)CCCOc1ccccc1)c1ccco1` (configuration not stated), which inhibition is on record?
**A.** -4.52%

**Q.** For `CC(=O)Nc1ccc(Sc2ccccc2C(=O)N2CCCC2)cn1`, which inhibition is on record?
**A.** -13.6%

**Q.** For `CC1(C)C(c2cccs2)=[N+]([O-])C2(CCCCC2=O)N1O` (configuration not stated), which inhibition is on record?
**A.** -17.8%

**Q.** `COC(=O)c1sc(-c2ccc(C(C)(C)C)cc2)cc1NC(=O)/C=C/C(=O)O` was tested. Which inhibition did it give?
**A.** -6.9%

**Q.** How did the inhibition turn out when `CCN(CC(=O)NCCCN1CCOCC1)S(=O)(=O)c1cc(Cl)ccc1Cl` was run?
**A.** -1%

**Q.** Which inhibition does the source give for `Cc1ccc(S(=O)(=O)N(C)CC(=O)OCC(=O)Nc2ccccc2)cc1` here?
**A.** 38.5% (active)

**Q.** How did the inhibition turn out when `O=C(Cn1nnc2ccccc2c1=O)Nc1cc(C(F)(F)F)ccc1N1CCOCC1` was run?
**A.** -7.03%

**Q.** How did the inhibition turn out when `COc1ccc(CCNC(=O)COC(=O)c2cnc(Cl)c(Cl)c2)cc1` was run?
**A.** 36.7% (active)

**Q.** How did the inhibition turn out when `O=C(COC(=O)c1c2c(nc3ccccc13)CCCC2)c1ccc(Br)s1` was run?
**A.** 13.6%

**Q.** For `COc1ccc(/C=N/OCC(=O)N(Cc2ccccc2)c2ccccc2C(=O)O)cc1`, which inhibition is on record?
**A.** 1.15%

**Q.** For `COc1ccc(Oc2c(Cl)cnn(-c3ccccc3)c2=O)cc1`, which inhibition is on record?
**A.** 72.2% (active)

**Q.** How did the inhibition turn out when `Cc1ccc(NC(=O)C(C)OC(=O)Cc2c[nH]c3ccccc23)cc1S(=O)(=O)N1CCOCC1` (configuration not stated) was run?
**A.** 5.56%

**Q.** `N#Cc1c(-c2cccs2)nc(SCC(=O)c2ccc(Br)cc2)[nH]c1=O` was tested. Which inhibition did it give?
**A.** 19.2%

**Q.** With `O=C(c1ccc2c(c1)N(Cc1ccc(F)cc1)C(=O)c1ccccc1S2(=O)=O)N1CCN(c2ccccn2)CC1` as the compound, how does the inhibition read?
**A.** -2.23%

**Q.** With `CC(=O)N1CCN(S(=O)(=O)c2c(F)cc(F)c(Cl)c2F)CC1` as the compound, how does the inhibition read?
**A.** 45.1% (active)

**Q.** `Cc1ccc(CSc2nnc(-c3cnccn3)n2C)cc1` was tested. Which inhibition did it give?
**A.** 10.6%
